From PubChem BioAssay (NCATS)
Calls of active or inactive are those of the source. A call without a number means that no potency is given here. Calls come from the whole dose curve; as a rule, active = well fitted curve in the direction sought with a large enough effect; inconclusive = small, poorly fitted or top-dose-only effect, or another doubt; inactive = no such curve, though single readings can be large or run the other way.
Potency is the fitted concentration of half-maximal effect.

Experiment: Cellular Toxicity (caspase-3) BJ (AID 658);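 for caspase-3 activation: cells exposed to compound for 16 hours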
Details: BJ fibroblasts, luminescence; Potency: caspase-3 activation; series mostly up to 91.7 µM
Method in brief: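 qHTS, BJ fibroblasts, 1000 cells/well; 5 hr preincubation, 16 hr compound, 37 °C; Caspase-Glo 3/7 reagent, 1 hr RT; luminescence. DMSO = 0%, 10 uM staurosporine = 100%. Hill-equation AC50.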
For `Oc1ccc2cc(SSc3ccc4cc(O)ccc4c3)ccc2c1`, the Potency was “inactive”.
With `Nc1ccc2cc3ccccc3cc2c1` the Potency was “inactive”.
For `CN(C)c1ccc(C2(c3ccc(N(C)C)cc3)OC(=O)c3cc(N(C)C)ccc32)cc1`, the Potency was “inactive”.
In the case of `Cc1cc(Nc2ccc(O)cc2)ccc1N`, the Potency is reported as “inactive”.
For `CO[C@H]1/C=C/O[C@@]2(C)Oc3c(C)c(O)c4c(O)c(c5c(c4c3C2=O)NC2(CCN(CC(C)C)CC2)N=5)=NC(=O)/C(C)=C\C=C\[C@H](C)[C@H](O)[C@@H](C)[C@@H](O)[C@@H](C)[C@H](OC(C)=O)[C@@H]1C`, the Potency was “inactive”.
In the case of `C=C(C)c1ccccc1`, the Potency is reported as “inactive”.
In the case of `Cc1ccc(S(=O)(=O)Oc2ccc(N=Nc3ccc(-c4ccc(N=Nc5c(O)ccc6cc(S(=O)(=O)O)cc(S(=O)(=O)O)c56)c(C)c4)cc3C)cc2)cc1`, the Potency is reported as “inactive”.
With `O=C1OC2(c3cc(Br)c(O)c(Br)c3Oc3c2cc(Br)c(O)c3Br)c2c(Cl)c(Cl)c(Cl)c(Cl)c21` the Potency was “inactive”.
With `ClC1=C(Cl)C(Cl)(Cl)C(Cl)=C1Cl` the Potency was 3.98 µM (active).
With `C/C=C1\C(=O)C[C@H]2[C@@H]3CCC4=CC(=O)CC[C@]4(C)[C@H]3CC[C@]12C` the Potency was “inactive”.
With `O=C1OC(O)C(C(Cl)Cl)=C1Cl` (centres undefined) the Potency was “inactive”.
In the case of `CNc1ccc(O)cc1`, the Potency is reported as “inactive”.
In the case of `CC(=O)Nc1ccc(C(=O)CCl)cc1`, the Potency is reported as “inactive”.
In the case of `CCC(C)Nc1ccc(NC(C)CC)cc1` (centres undefined), the Potency is reported as “inactive”.
For `O=C=Nc1ccc(Cc2ccc(N=C=O)cc2)cc1`, the Potency was “inactive”.
With `c1ccc2c(c1)ccc1cc3c(ccc4ccccc43)cc12` the Potency was “inactive”.
For `c1ccc2c(c1)-c1cccc3c1c-2cc1ccccc13`, the Potency was “inactive”.
For `O=[N+]([O-])c1cc([N+](=O)[O-])c2ccc(S(=O)(=O)O)cc2c1O`, the Potency was “inactive”.
With `O=Cc1ccc(Cl)c(Cl)c1` the Potency was “inactive”.
